PubChem BioAssay AID1224921 (Broad Institute, 2016)
About 350 (25%) of roughly 1,400 compounds were called active. Another 2% or so got no clear call; they are omitted. The rule behind the calls is not given here. A selection follows. Entries with a potency or affinity are not part of this list.

Experiment: C. difficile growth inhibition, confirmation, 4-point retest (AID 1224921);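 note: plate controls were DMSO wells for no effect and levofloxacin 16 µg/mL wells for full effect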
Details: Clostridioides difficile clinical isolate growth, OD600, 24 h, stronger effect = lower value; at 30 µM unless noted

Max activity, inactive:
O=C(C[C@H]1C[C@H]2c3cc(NC(=O)Nc4ccc(C(F)(F)F)cc4)ccc3O[C@H]2[C@@H](CO)O1)NCc1ccc(Cl)cc1 -6.14% [at 7.5 µM]
CO[C@@H]1CN(C)C(=O)c2cc(NC(=O)Nc3c(C)noc3C)ccc2OC[C@@H](C)N(C(=O)Nc2cccc(Cl)c2)C[C@H]1C 14.7%
C[C@H](CO)N1C[C@H](C)[C@@H](CN(C)C(=O)NC2CCCCC2)Oc2c(NC(=O)Nc3ccc(C(F)(F)F)cc3)cccc2C1=O 28.8%
C[C@H](CO)N1C[C@H](C)[C@@H](CN(C)C(=O)NC2CCCCC2)Oc2c(NC(=O)Nc3ccc(F)cc3)cccc2C1=O 20.1%
CC(C)NC(=O)N(C)C[C@H]1Oc2c(NC(=O)Nc3ccc(C(F)(F)F)cc3)cccc2C(=O)N([C@@H](C)CO)C[C@H]1C 34.2% [at 8 µM]
C[C@@H]1CN([C@H](C)CO)C(=O)c2cccc(NC(=O)Nc3ccc(C(F)(F)F)cc3)c2O[C@H]1CN(C)C(=O)NC1CCCCC1 34.6%
Cc1ccc(-c2cnc3c(c2)C(=O)N([C@@H](C)CO)C[C@@H](C)[C@@H](CN(C)C(=O)c2cccc(F)c2)O3)cc1 28.4%
CC(C)[C@H](C)NC(=O)N(C)C[C@@H]1OCc2ccccc2-c2ccccc2C(=O)N([C@@H](C)CO)C[C@H]1C -10.9% [at 1.95 µM]
CO[C@H]1CN(C)C(=O)c2ccc(NS(=O)(=O)c3ccc(C)cc3)cc2OC[C@@H](C)N(C(=O)NC(C)C)C[C@H]1C 6.95%
C[C@@H]1CN([C@H](C)CO)S(=O)(=O)c2ccc(C#CCC3CCCC3)cc2O[C@@H]1CN(C)C(=O)CC1CC1 36.7%
Cc1noc(C)c1NC(=O)N[C@@H]1CC[C@H](CC(=O)Nc2ccc(-c3ccccc3)cc2)O[C@@H]1CO 42%
CCN1C[C@@H](C)[C@H](OC)CN(C)C(=O)c2cc(NC(=O)NC(C)C)ccc2OC[C@H]1C 16.9%
CC(C)CC#Cc1ccc2c(c1)O[C@H](CN(C)Cc1cccnc1)[C@H](C)CN([C@@H](C)CO)S2(=O)=O 26.5%
N#C[C@H]1[C@H](c2ccc(C#Cc3ccccc3F)cc2)[C@@H](CO)N1C(=O)C1CCCCC1 15.2% [at 1.95 µM]
CCC(=O)Nc1ccc2c(c1)OC[C@@H](C)N(Cc1ccccc1)C[C@H](C)[C@@H](OC)CN(C)C2=O 21.5%
COc1ccc(CN(C)C[C@H]2OCCCC[C@H](C)Oc3ccc(NC(=O)Nc4ccc(C(F)(F)F)cc4)cc3C(=O)N([C@H](C)CO)C[C@H]2C)cc1 38.6% [at 1.95 µM]
COc1ccc(CN(C)C[C@@H]2OCCCC[C@H](C)Oc3ccc(NC(=O)Nc4ccc(F)cc4)cc3C(=O)N([C@@H](C)CO)C[C@H]2C)cc1 23.6%
COc1ccc(CN(C)C[C@H]2OCCCC[C@@H](C)Oc3ccc(NC(=O)Nc4ccc(C(F)(F)F)cc4)cc3C(=O)N([C@@H](C)CO)C[C@H]2C)cc1 38.8% [at 1.95 µM]
COc1ccc(CN(C)C[C@@H]2OCCCC[C@H](C)Oc3ccc(NC(=O)Nc4ccc(C(F)(F)F)cc4)cc3C(=O)N([C@@H](C)CO)C[C@H]2C)cc1 21.3% [at 8 µM]
COc1ccc(CN(C)C[C@H]2OCCCC[C@H](C)Oc3ccc(NC(=O)Nc4ccc(C(F)(F)F)cc4)cc3C(=O)N([C@H](C)CO)C[C@@H]2C)cc1 35.8%
COc1ccc(CN(C)C[C@@H]2OCCCC[C@@H](C)Oc3ccc(NC(=O)Nc4ccc(C(F)(F)F)cc4)cc3C(=O)N([C@H](C)CO)C[C@H]2C)cc1 35.6% [at 8 µM]
